# Several values for one entry are separate records, joined by “and”; a condition that tells them apart may be missing. Equal entries are not always repeated. Some compounds were tested as several samples or in several runs, with calls that do not always agree. Activity calls are given as the source filed them. How the source made its calls: active means hit-call score of the fitted dose curve at least 0.9, where 1 is the maximum; inactive means score below 0.9.
# Assay: CCTE_Shafer_MEA_dev_correlation_coefficient_mean: CCTE's Neural Network Formation Assay for Mean Correlation Coefficient, Shafer Lab (AID 2284093);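 on AC50: well mean pairwise spike train correlation integrated as AUC over recording days 5 to 12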
# Method: CCTE_Shafer_MEA_dev assay is conducted using Axion Biosystems 48 well microelectrode array (MEA) plates and Maestro recording system. Each well of the MEA plate contains a grid of 16 microelectrodes embedded in the culture surface. Electrically active cells, such as neurons, can be cultured over the electrodes, and electrical activity in these cells can be recorded extracellularly. The spontaneous firing of neurons is captured from each electrode on a microsecond timescale providing both temporally and spatially precise data. […] The CCTE_Shafer_MEA_dev assay uses primary cultures of rat cortical neurons. Recordings are made on days post-plating 5, 7, 9 and 12. As these cultures mature over time, neural networks develop functional activity and form cohesive networks in which electrical activity can be highly coordinated. CCTE_Shafer_MEA_dev_correlation_coefficient_mean is 1 of 19 assay components of the CCTE_Shafer_MEA_dev assay. It measures the correlation coefficent of spikes (action potential firings) between every pair of electrodes in a well during a recording in a microelectrode array (MEA) using Axion Biosystems Maestro 768 channel amplifier with the AxIS adaptive spike detector. The pairwise correlations are averaged across active electrodes to report a well-mean value. To collapse across multiple recordings made on days post-plating 5, 7, 9 and 12, the trapezoidal area-under-the-curve of the component is calculated.Data from the assay component CCTE_Shafer_MEA_dev_correlation_coefficient_mean was analyzed into 1 assay endpoint. This assay endpoint, CCTE_Shafer_MEA_dev_correlation_coefficient_mean, was analyzed in the negative analysis fitting direction relative to DMSO as the negative control and baseline of activity. Using a type of functional reporter, gain or loss-of-signal activity can be used to understand electrical activity.
# On the day prior to culture, each well was coated thoroughly with 150 uL of 0.05% polyethyleneimine (PEI, Sigma Cat P3143) in 50 mM HEPES (Sigma Cat H7523) at a pH of 8. The plate was incubated at 37C for one hour. PEI was rinsed out with 500 uL of sterile water three times. Plates were stored at 4C until the day of culture. This culture was plated at a seeding density of 1.5 x 10^5 cells/well on a 48-well MEA plate, prepared as described above. Cells were administered via a 25 uL media/laminin ([…]; Sigma Cat L2020-1MG) drop directly onto the microelectrode array, as adding the cells with the laminin results in better attachment than pre-coating with laminin. After 2 hours, an additional 475 uL of cortical media was added and the cells returned to the incubator. Exposure starts at day 0 of plating and is continued over twelve days of network development until the experiment is terminated. Cells are fed with fresh medium on DIV 5 and 9, following the recordings on those days. The entire volume of media in the well is exchanged and any vehicle or compound treatment is renewed. Complete details are found in OP-NHEERL/ISTD/SBB/TJS/2015-03-r0 (available on request, email shafer.tim@epa.gov). Measurement of the electrical activity is non-invasive, and recordings can be made from the same plate over multiple different days of the culture. In cortical neurons, this allows for the measurement of extracellular action potentials over the period during which networks form in the MEA plate.
Structure (SMILES),AC50,outcome
CCOC(=O)CC(SP(=S)(OC)OC)C(=O)OCC (configuration not stated),12.7 µM (active) and 22.6 µM (active),–
CC(C)(C)c1ccc(CSc2cnn(C(C)(C)C)c(=O)c2Cl)cc1,0.00177 µM (active),–
CCOc1cc(Oc2ccc(C(F)(F)F)cc2Cl)ccc1[N+](=O)[O-],6.5 µM (active),–
COC(=O)N(OC)c1ccccc1COc1ccn(-c2ccc(Cl)cc2)n1,161 nM (active) and 10.2 nM (active),–
COP(N)(=O)SC (configuration not stated),–,inactive
Cc1ccc(-c2c(Cl)nc(C#N)n2S(=O)(=O)N(C)C)cc1,27.9 µM (active),–
Cc1c(F)c(F)c(COC(=O)C2C(/C=C(\Cl)C(F)(F)F)C2(C)C)c(F)c1F (configuration not stated),0.61 µM (active),–
CCNc1nc(Cl)nc(NC(C)C)n1,–,inactive
CCCCC(CC)COC(=O)c1ccccc1C(=O)OCC(CC)CCCC (configuration not stated),5.5 µM (active) and 7.56 µM (active),inactive
CCCCOC(=O)c1ccccc1C(=O)OCCCC,–,inactive
CO/C=C(/C(=O)OC)c1ccccc1Oc1cc(Oc2ccccc2C#N)ncn1,1.57 µM (active) and 574 nM (active),–
C=CC1(C)OC(=O)N(c2cc(Cl)cc(Cl)c2)C1=O (configuration not stated),50 µM (active),–
N#Cc1nn(-c2c(Cl)cc(C(F)(F)F)cc2Cl)c(N)c1S(=O)C(F)(F)F (configuration not stated),–,inactive
COc1ccc(C(c2ccc(OC)cc2)C(Cl)(Cl)Cl)cc1,2.95 µM (active),–
COP(=S)(OC)Oc1nc(Cl)c(Cl)cc1Cl,–,inactive
CCCCNC(=O)OCC#CI,3.8 µM (active) and 1.05 µM (active),–
CNC(=O)ON=CC(C)(C)SC,–,inactive
CN(C)C(=S)SSC(=S)N(C)C,0.00907 µM (active),–
CCCCNC(=O)n1c(NC(=O)OC)nc2ccccc21,15 µM (active),–
C=CCC1=C(C)C(OC(=O)C2C(C=C(C)C)C2(C)C)CC1=O (configuration not stated),4.1 µM (active),inactive

# — PubChem BioAssay (EPA / NIEHS)
